Among the test systems are RPMI-8226 leukemia; OVCAR-8 ovarian; OVCAR-5 ovarian; OVCAR-4 ovarian; SK-OV-3 ovarian; IGROV1 ovarian; OVCAR-3 ovarian; HS 578T breast; NCI/ADR-RES ovarian; T-47D breast; BT-549 breast; MDA-MB-435 melanoma; SW-620 colon; MCF7 breast; HCT-116 colon; HCC-2998 colon; KM12 colon.
What all share (assay): NCI-60 one-dose screen, 48 h (100 = growth as untreated, 0 = no growth, -100 = all killed)
Holding throughout (conditions): 10 µM unless noted

Structures are written as SMILES. The panel holds about 83,000 compounds, 20% with a hit somewhere; the sample as a whole holds those more often.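 96-well plates, one dose, 48 hours. Percent growth reported; active if below 10.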 Values without a mark were called inactive. The source made the active and inactive calls.

With `Cc1ccc2c(c1)ncn2-c1ncnc2c1CC(C)c1ccccc1N2C` (stereo unspecified), the growth in the experiment on RPMI-8226 leukemia was -9.63% (active); in the experiment with OVCAR-8 ovarian, 8.64% (active); with OVCAR-5 ovarian, 54.8%; in the experiment on OVCAR-4 ovarian it was 46.5%; with SK-OV-3 ovarian it was 29.6%; with IGROV1 ovarian, 16.3%. For the same molecule, the growth in the experiment with OVCAR-3 ovarian is 9.32% (active); in the experiment on HS 578T breast, 20.2%; in the experiment on NCI/ADR-RES ovarian, 17.1%; in the experiment with T-47D breast, 24.4%; in the experiment on BT-549 breast, -6.44% (active); in the experiment with MDA-MB-435 melanoma it was 11.8%. Also, the growth was 22.9% in the experiment on SW-620 colon; 12.9% in the experiment on MCF7 breast; 10.1% with HCT-116 colon; 26.8% with HCC-2998 colon; 10.5% in the experiment with KM12 colon.
For `Cc1ccc(Cn2c(-c3nonc3N)nc3ccccc32)cc1`, the growth is 91% in the experiment on RPMI-8226 leukemia; 88.3% in the experiment with OVCAR-8 ovarian; 81.2% with OVCAR-5 ovarian; 87.1% in the experiment with OVCAR-4 ovarian; 80.4% in the experiment on SK-OV-3 ovarian; 67.2% in the experiment with IGROV1 ovarian. The growth is 71.8% in the experiment on OVCAR-3 ovarian; 72.9% in the experiment with HS 578T breast; 49.2% in the experiment on NCI/ADR-RES ovarian; 74.6% in the experiment with T-47D breast; 68.3% with BT-549 breast; -30.8% (active) in the experiment on MDA-MB-435 melanoma. The growth with SW-620 colon was 28.4%; with MCF7 breast, 55.5%; in the experiment with HCT-116 colon it was 58.2%; in the experiment with HCC-2998 colon it was 75.1%; in the experiment on KM12 colon, 31.6%.
As for `CN(C)c1nc(N)c(N=O)c(N)n1`, the growth in the experiment with RPMI-8226 leukemia was 110%; in the experiment with OVCAR-8 ovarian it was 114%; with OVCAR-5 ovarian, 111%; in the experiment with OVCAR-4 ovarian it was 108%; in the experiment with SK-OV-3 ovarian, 99.2%; in the experiment on IGROV1 ovarian, 110%. For the same molecule, the growth was 101% in the experiment on OVCAR-3 ovarian; 106% in the experiment on HS 578T breast; 122% with NCI/ADR-RES ovarian; 104% in the experiment on T-47D breast; 115% in the experiment with BT-549 breast; 110% in the experiment with MDA-MB-435 melanoma. For the same molecule, the growth in the experiment with SW-620 colon was 108%; in the experiment on MCF7 breast it was 102%; in the experiment with HCT-116 colon, 105%; with HCC-2998 colon, 113%; with KM12 colon, 108%.
On to `COc1cc(-c2nc(-c3nc4ccccc4[nH]3)cc3c2[nH]c2ccccc23)cc(OC)c1OC`, for which the growth is -4.95% (active) in the experiment with RPMI-8226 leukemia; 13.2% in the experiment on OVCAR-8 ovarian; 88.8% in the experiment with OVCAR-5 ovarian; 59.5% with OVCAR-4 ovarian; 104% in the experiment with SK-OV-3 ovarian; 18.9% in the experiment with IGROV1 ovarian. In addition, the growth in the experiment on OVCAR-3 ovarian is 31.7%; in the experiment with HS 578T breast, 55.8%; in the experiment with NCI/ADR-RES ovarian it was 32.2%; in the experiment on T-47D breast it was 25%; with BT-549 breast, 27%; with MDA-MB-435 melanoma, 31.1%. The growth with SW-620 colon is 56.5%; with MCF7 breast it was 42.6%; in the experiment on HCT-116 colon, 23%; with HCC-2998 colon, 57.3%; with KM12 colon, 18.7%.
In the case of `CCN(Cc1ccc(CN(CC)C(=O)C(Br)Br)cc1)C(=O)C(Br)Br`, the growth in the experiment with RPMI-8226 leukemia is 14.2%; in the experiment with OVCAR-8 ovarian it was 20.4%; in the experiment on OVCAR-5 ovarian, 71.1%; in the experiment with OVCAR-4 ovarian it was 32.1%; with SK-OV-3 ovarian, 79.8%; with IGROV1 ovarian, 46.4%. Also, the growth in the experiment with OVCAR-3 ovarian was 8.57% (active); in the experiment on HS 578T breast it was 38.1%; in the experiment on NCI/ADR-RES ovarian, 39.7%; with T-47D breast it was 27.9%; in the experiment on BT-549 breast, 36%; in the experiment with MDA-MB-435 melanoma, 22.3%. In addition, the growth with SW-620 colon was 21.6%; in the experiment with MCF7 breast, 24.4%; with HCT-116 colon it was -21% (active); in the experiment on HCC-2998 colon, 18.8%; with KM12 colon it was 4.49% (active).
As for `Nc1c(C(=O)Nc2cccc(C(F)(F)F)c2)sc2nc3c(cc12)C(O)CCC3` (stereo unspecified), the growth is 15.6% in the experiment on RPMI-8226 leukemia; 46.2% with OVCAR-8 ovarian; 53.5% with OVCAR-5 ovarian; 58.5% with OVCAR-4 ovarian; 25.7% with SK-OV-3 ovarian; 54.4% in the experiment with IGROV1 ovarian. Moreover, the growth was 2.06% (active) in the experiment on OVCAR-3 ovarian; 51.2% with HS 578T breast; 22.5% with NCI/ADR-RES ovarian; 17% in the experiment with T-47D breast; 52.9% with BT-549 breast; -16.7% (active) in the experiment with MDA-MB-435 melanoma. For the same molecule, the growth is 33.1% in the experiment with SW-620 colon; 10.2% with MCF7 breast; 35.2% in the experiment with HCT-116 colon; 78.8% in the experiment on HCC-2998 colon; 18.1% in the experiment on KM12 colon.
For the molecule `CN(C)C1CCC(NC2=CC(=O)C=CC2=O)CC1` (stereo unspecified), the growth in the experiment with RPMI-8226 leukemia is 111%; in the experiment with OVCAR-8 ovarian, 113%; in the experiment on OVCAR-5 ovarian, 118%; in the experiment on OVCAR-4 ovarian, 111%; in the experiment on SK-OV-3 ovarian, 119%; with IGROV1 ovarian it was 105%. In addition, the growth in the experiment on OVCAR-3 ovarian is 116%; with HS 578T breast, 108%; with NCI/ADR-RES ovarian, 111%; in the experiment with T-47D breast, 110%; with BT-549 breast it was 114%; with MDA-MB-435 melanoma, 114%. Moreover, the growth in the experiment with SW-620 colon is 117%; with MCF7 breast, 97.9%; in the experiment on HCT-116 colon it was 5.98% (active); in the experiment on HCC-2998 colon, 126%; with KM12 colon it was 108%.
Turning to `COc1ccc(/C(=N/O)c2cc(F)c(F)c(OC)c2F)cc1O`, the growth in the experiment with RPMI-8226 leukemia was 22.1%; with OVCAR-8 ovarian it was 17.7%; in the experiment on OVCAR-5 ovarian, 52.1%; in the experiment on OVCAR-4 ovarian it was 58.6%; with SK-OV-3 ovarian, 17.3%; in the experiment with IGROV1 ovarian it was 50.6%. The growth was -2.69% (active) in the experiment with OVCAR-3 ovarian; 8.26% (active) with HS 578T breast; 17.4% with NCI/ADR-RES ovarian; 28.4% in the experiment with T-47D breast; 33.5% in the experiment with BT-549 breast; -35.7% (active) in the experiment with MDA-MB-435 melanoma. The growth in the experiment on SW-620 colon was 15.2%; in the experiment on HCT-116 colon, 15.6%; with HCC-2998 colon, 42.7%; in the experiment with KM12 colon, 29.3%.
`CCCCn1c(=O)c(C2CNC(=O)c3ccccc3N2)cc2ccccc21` (stereo unspecified): the growth in the experiment with RPMI-8226 leukemia was 109%; in the experiment on OVCAR-8 ovarian, 114%; with OVCAR-5 ovarian, 96.3%; in the experiment with OVCAR-4 ovarian, 103%; with SK-OV-3 ovarian, 97.2%; in the experiment on OVCAR-3 ovarian, 99.7%. Besides, the growth in the experiment on HS 578T breast is 94.6%; in the experiment with NCI/ADR-RES ovarian, 100%; in the experiment with T-47D breast, 93.7%; in the experiment on BT-549 breast it was 97.8%; in the experiment on MDA-MB-435 melanoma it was 105%; in the experiment on SW-620 colon, 99.2%. Moreover, the growth in the experiment with MCF7 breast was 99.6%; in the experiment on HCT-116 colon it was 94.9%; with HCC-2998 colon, 108%; in the experiment on KM12 colon it was 101%.

(Values after PubChem BioAssay (NCI).)
